Only some compounds are listed: those with a hit (about 3.6% of all), similar ones and a draw of the others.
DAT uptake mod = changed hDAT dopamine uptake under cocaine IC80, either direction, primary screen, cocaine antagonist project, cell-based, LLC-PK1 hDAT, [14C]-dopamine uptake, MLSMR; Sodium-dependent dopamine transporter (Homo sapiens), Q01959; LLC-PK1 hDAT cells, [14C]-dopamine uptake with cocaine IC80; actives deviate in either direction; B-score at 10 µM; hit rate 1.3% among 110,000; AID 449768, 2010;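 active = Z score or B-score, a plate-position-corrected score, falls beyond the plate's 99.7% confidence bounds, in either direction; inactive = both scores lie inside the 99.7% bounds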
Target sequence (Q01959 whole entry, looked up): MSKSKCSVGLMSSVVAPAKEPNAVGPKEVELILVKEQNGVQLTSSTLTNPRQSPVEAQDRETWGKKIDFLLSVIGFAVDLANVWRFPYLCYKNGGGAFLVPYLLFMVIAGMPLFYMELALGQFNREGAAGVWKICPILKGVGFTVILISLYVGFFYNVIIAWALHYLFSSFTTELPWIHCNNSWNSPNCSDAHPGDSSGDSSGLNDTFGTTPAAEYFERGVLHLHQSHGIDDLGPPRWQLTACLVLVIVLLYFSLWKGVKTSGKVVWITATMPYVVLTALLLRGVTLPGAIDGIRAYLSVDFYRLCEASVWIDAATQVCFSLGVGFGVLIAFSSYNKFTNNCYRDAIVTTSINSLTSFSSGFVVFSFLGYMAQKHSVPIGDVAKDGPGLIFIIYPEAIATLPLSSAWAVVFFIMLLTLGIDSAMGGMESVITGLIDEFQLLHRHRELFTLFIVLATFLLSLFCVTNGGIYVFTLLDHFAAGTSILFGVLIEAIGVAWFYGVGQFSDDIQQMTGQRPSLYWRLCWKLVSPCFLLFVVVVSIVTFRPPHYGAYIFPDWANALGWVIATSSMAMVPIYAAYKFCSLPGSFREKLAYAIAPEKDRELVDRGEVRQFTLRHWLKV
WT yeast gro inh = growth inhibition of WT strain, primary screen, mitochondrial fusion inhibitor project, WT and mutant strains, chemical genetic; mitochondrial fusion phenotypic screen; inhibition, % at 10 µM; AID 1362, 2008; hit rate 2.1% among 190,000; in the data active = inhibition above about 58%; tested in S. cerevisiae
HCT116 PTEN-null = growth suppression of PTEN-null HCT116, primary screen, cell-based, CellTiter-Glo | HCT116 PTEN-null viability, 60 h; hits give low values | viability, % at 10 µM | hit rate 1.2% among 140,000;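 active = viability at or below a set limit, 4 SD under the median of all tested compounds, cut at about 3.7% in these data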;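 note: PTEN knockout HCT116 line with beta catenin targeted HCT116 as companion control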
HCT116 bCat-KO = primary screen for growth suppressors in beta-catenin knockout HCT116 cells (colon tumor, human); AID 818, 2007; HCT116 beta-catenin knockout viability, CellTiter-Glo, 60 h; hits give low values; viability, % at 10 µM; hit rate 1.5% among 140,000;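 active = viability at or under a set limit, the compound median less 4 SD, cut at about 6% in these data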
Hits are given with their value; – = inactive; · = no result given.

SMILES	DAT uptake mod	WT yeast gro inh	HCT116 PTEN-null	HCT116 bCat-KO
S=C(c1ccc(-c2cccc(Cl)c2)o1)N1CCCCC1	·	58	·	·
CCOC(=O)C1CCCN(CC(=O)Nc2c(C(=O)OC)[nH]c3ccc(Cl)cc23)C1 (centres undefined)	2.9	–	–	–
Cc1nc(C(=O)NC2CCCCC2)sc1C1(C)CC(c2cccnc2)=NO1 (centres undefined)	–	·	·	·
Cc1cc2c3c(c1)C1(SCC(=O)N1c1ccc(F)cc1)C(=O)N3C(C)(C)CC2C (centres undefined)	–	62.8	–	–
O=C(Nc1ccc(Cl)cc1)N1CCC(c2nc(-c3ccccc3Cl)no2)CC1	–	64	–	–
O=C(COC(=O)c1ccc(NS(=O)(=O)c2ccc3c(c2)OCCO3)cc1)NC1CCS(=O)(=O)C1 (centres undefined)	·	–	·	·
O=C(c1ccc(COc2ccccc2Br)o1)N1CCN(c2ccccn2)CC1	–	–	–	–
CSC1=NC(C)(C)C=C(/C=C/c2ccc(Cl)cc2)N1	·	–	·	·
O=C(O)c1cn(-c2ccc(N3CCCC3)c(F)c2)c2c(F)c(F)c(F)cc2c1=O	·	78.0	·	·
CC(NC(=O)Nc1ccc(Cl)c(Cl)c1)C(c1ccccc1)N1CCOCC1 (centres undefined)	·	75.0	–	–
COc1cc(/C=C(\CC(=O)O)c2nc3ccccc3s2)cc(OC)c1O	·	–	·	·
O=c1c(Cl)c(NCCCO)cnn1-c1nc2ccccc2[nH]1	–	–	2.0	1.3
COCCn1c(SC(C)C(=O)Nc2ccc(Cl)cn2)nnc1-c1ccncc1 (centres undefined)	·	–	·	·
CCOCCn1c(N2CCN(c3ccccc3)CC2)nc2c1c(=O)n(C)c(=O)n2C	–	–	–	–
CCOc1ccc(CSCCNC(=S)Nc2ccccc2)cc1	·	71.1	–	–
O=C(CCNc1n[nH]c(=O)[nH]c1=O)N1CCOCC1	-3.36	–	–	–
O=C(C1=C(O)/C(=C/c2ccc(O)cc2)CCC1)C(F)(F)F	–	67	–	–
S=C(NCCc1ccccc1)NN=C1CCCCCC1	·	66	·	·
CC1CCCCN1S(=O)(=O)c1ccc(C(=O)Nc2nnc(-c3ccccn3)o2)cc1 (centres undefined)	·	–	·	·
O=C(O)c1nn2cc(CCO)cnc2c1Cl	·	–	·	·
CC(C)c1ccc(CC(C)C2C3=C(CCCC3=O)OC3=C2C(=O)CCC3)cc1 (centres undefined)	–	–	–	–
O=C(Nc1nnc(-c2ccco2)o1)c1ccc(Cl)cc1	·	65.0	·	·
OCCCn1c(C(CO)Nc2nc(-c3ccc(Cl)cc3)cs2)nc2ccccc21 (centres undefined)	2.49	·	·	·
S=c1[nH]c(-c2ccc(Cl)cc2)cs1	·	65	·	·
Nc1c(S(=O)(=O)c2cccc(Cl)c2)c2nc3ccccc3nc2n1/N=C/c1ccc(O)c(O)c1	–	–	1.5	1.1
SMILES	DAT uptake mod	WT yeast gro inh	HCT116 PTEN-null	HCT116 bCat-KO
O=C(N/N=C/c1ccc[nH]1)c1ccc([N+](=O)[O-])cc1	·	–	–	–
Cc1nn(CCc2nn[nH]n2)c2nc(-c3ccc(C4CCCCC4)cc3)cc(C(F)(F)F)c12	·	98	·	·
COC(=O)C[C@H]1c2cc(C(F)(F)F)ccc2S(=O)(=O)N1C(C)(C)C	–	·	·	·
O=S(=O)(/N=C(/c1ccccc1)N1CCCCC1)c1ccccc1	·	–	–	–
Fc1ccccc1CSc1ccc(-c2ccco2)nn1	·	–	·	·
CCCCCCCCCc1nc2sc3c(c2c(=O)n1NC(=O)c1ccc([N+](=O)[O-])cc1)CC(C)(C)OC3	·	64.4	–	–
COc1ccc(CC(=O)NCC(=O)N/N=C(/C)c2ccco2)cc1	·	–	·	·
CC(C)C(=O)Nc1ccc2nn(-c3ccccc3)nc2c1	·	–	·	·
S=C(NCC1CCCCC1)Nc1cccnc1	·	–	–	–
COc1ccc(CCn2c(C)cc3c(c2=O)C(c2ccc4c(c2)OCO4)C(C#N)=C(N)O3)cc1OC (centres undefined)	2.6	–	–	–
Cc1ccc(-c2ccc(C(=O)Nc3cccc(F)c3)o2)c2ccccc12	–	–	–	–
CCOC(=O)C(NC(=O)NCc1ccccc1OC)(OCC)C(F)(F)F (centres undefined)	·	–	–	–
Nc1cccc2cnccc12	–	–	–	–
CCCCNC(=O)N1c2ccccc2CC1C (centres undefined)	·	–	·	·
Cc1cccc2cc(CN(CCCN(C)C)C(=S)NCCc3ccccc3)c(=O)[nH]c12	·	–	·	·
COC(=O)C1=CN(Cc2ccc(OC)cc2)C=C(C(=O)OC)C1c1ccsc1	·	–	·	·
O=C(c1ccc2ncsc2c1)N1CCN(c2ccccc2Cl)CC1	·	–	·	·
CN1CC(c2ccccn2)C2(SC(=S)N(Cc3ccccc3)C2=O)C12C(=O)Nc1ccccc12 (centres undefined)	–	–	–	–
CCCCCn1c(NC2CCCCC2)nc2c1c(=O)[nH]c(=O)n2C	2.9	–	·	·
CN1CCN(C(=O)c2cc(Oc3c(F)c(F)c(F)c(F)c3F)cc(C(=O)N3CCN(C)CC3)c2)CC1	·	–	·	·
CCNC(=S)NNC(=O)c1cc(-c2ccc(OCC)cc2)nc2ccccc12	–	66	–	–
COCCNC(=S)N/N=C1\CC(C)CC(C)(C)C1 (centres undefined)	·	–	·	·
COc1c(C)cc(Br)cc1C(=O)Nc1ccc(N2CCN(S(C)(=O)=O)CC2)cc1	–	–	–	–
CC1CCN(S(=O)(=O)c2ccc3c(c2)C(=NO)c2cc(S(=O)(=O)N4CCC(C)CC4)ccc2-3)CC1	–	–	1.2	0.8
COc1cc2[nH]c3c(N4CCN(c5ccc(Cl)cc5)CC4)ncnc3c2cc1OC	–	–	–	–
SMILES	DAT uptake mod	WT yeast gro inh	HCT116 PTEN-null	HCT116 bCat-KO
CCOC(=O)C1(S(=O)(=O)c2ccccc2)CCN(Cc2ccc(Cl)cc2)CC1	–	–	–	–
CCOc1ccc(S(=O)(=O)NCCC(=O)OCC(=O)N2CC(=O)Nc3ccccc32)cc1	·	–	·	·
c1ccc(CN2CCC(Nc3nc(-c4cccs4)nc4ccccc34)CC2)cc1	·	–	·	·
COCCN(CC(=O)NC1CCCCC1)C(=O)/C=C/C(=O)c1ccc(OC)cc1O	·	–	·	·
CCCCCC(=O)NC(NC(=S)NC1CCS(=O)(=O)C1)C(Cl)(Cl)Cl (centres undefined)	-2.97	–	–	–
COc1ccc(OCc2csc(N)n2)cc1	·	–	·	·
CC(C)(C)C1CCc2c(C(=O)NNC(=O)CCCC(=O)O)csc2C1 (centres undefined)	·	–	–	–
CC12CCC(C(=O)Nc3nc4ccc(Br)cc4s3)(OC1=O)C2(C)C (centres undefined)	·	66	·	·
O=S(=O)(c1ccc2c(c1)C(=NO)c1cc(S(=O)(=O)N3CCCCC3)ccc1-2)N1CCCCC1	–	–	1.6	0.9
CC(C)(C)c1ccc(NC(=O)CNC2CCCc3ccccc32)cc1 (centres undefined)	·	81.1	·	·
Cc1c(Cl)ccc2c(C(=O)NCCN3CCCCC3)cc(-c3ccccn3)nc12	·	94	·	·
CCSc1nc2ccccc2n1C(=O)/C=C\c1ccc(OC)c(OC)c1	–	–	–	1.7
NS(=O)(=O)c1ccc(CCNC(=O)CCCn2c(=O)[nH]c3ccc(Br)cc3c2=O)cc1	·	–	·	·
Cc1ccc(N=N/C(=C\O)C(=O)c2ccncc2)cc1	–	–	–	–

Screens from PubChem.
